Reference: PubChem BioAssay (NCATS)
“And” between values parts separate entries of the source, which are not always exact repeats. Identical values can stand only once. Records with an inconclusive call do not appear. The source made the active and inactive calls. Unless noted, calls follow the shape of the dose curve; as a rule, active = well fitted curve in the direction sought with a large enough effect; inconclusive = small, poorly fitted or top-dose-only effect, or another doubt; inactive = no such curve, though single readings can be large; an effect the other way counts as inactive or inconclusive.

What was measured:
[1] = qHTS Assay for Lipid Storage Modulators (AID 1519; calls by dose curve; as to activity change, negative = inhibition: % is scaled to controls: 0 for no effect and ±100 for the full control effect); details: Drosophila S3 cells, BODIPY lipid droplet/cell ratio, laser cytometry, cells loaded with oleic acid
Outline: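 Cells seeded at 5,000 per well were treated with compounds over a concentration series and loaded with oleic acid (400 uM, as added). Lipid droplet fluorescence (488 nm excitation, 500-530 nm channel) was read by laser-scanning cytometry and normalized to 20 uM Triacsin C.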

[2] = qHTS Assay for Identification of Small Molecule Inducers of Hypoxia Response (AID 2120; active = well fitted curve in the direction sought with a large enough effect in the signal ratio, with a control signal flat, not every such curve was filed as active; the % refers to the signal ratio; also: 0% is about no effect); details: hypoxia response reporter cells, beta-lactamase ratio readout; series mostly up to 104 µM
Outline: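 Cell-based qHTS for reporter induction: hypoxia response element controlled beta-lactamase in ME-180 cells. Compounds incubated 17 h at 37 degrees C; activity from blue/green (460/530 nm) ratio, inducers ranked by AC50.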

[3] = target: alpha-glucosidase (Oryza sativa, rice) (UniProt Q653V4); assay: Counterscreen for Glucocerebrosidase Inhibitors: qHTS Assay for Rice alpha-Glucosidase at pH 5.0 (AID 997); details: rice alpha-glucosidase enzyme activity; series mostly up to 76.9 µM;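 also: 0% = full activity with enzyme and -100% = basal without enzyme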
Outline: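 Endpoint fluorogenic assay at pH 5.0: compounds (0.7 nM to 77 uM) titrated against 4 nM rice enzyme and 400 uM 4-MU-alpha-glucoside for 20 min at room temperature; NaOH/glycine stop, read ex 365/em 440 nm, Hill-fitted AC50.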

[4] = target: DNA repair nuclease/redox regulator APEX1 (Homo sapiens) (UniProt P27695); assay: qHTS Validation Assay for Inhibitors of the Human Apurinic/apyrimidinic Endonuclease 1 (APE1) (AID 1705;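 also: TAMRA fluorescence gain over two minutes as APE1 cuts a quenched THF abasic duplex; % is scaled to controls: 0 for no effect and ±100 for the full control effect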); details: purified APE1 endonuclease activity, fluorescence, titration; series mostly up to 57.1 µM
Outline: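 Human APE1 was preincubated with compound for 15 min at room temperature, then 50 nM (final) THF-abasic double-stranded DNA substrate bearing 5'-TAMRA and 3'-BHQ-2 was added. Incision-driven fluorescence rise (ex 525/em 598 nm) was read kinetically.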

[5] = Counterscreen for APE1 Inhibitors: Fluorescent Dye Displacement Validation Assay (AID 1707); details: fluorescent dye displacement from DNA; series mostly up to 57.1 µM;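 also: plate controls were ThO with dsDNA and no compound for no effect and ThO without dsDNA for full effect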
Outline: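 Loss of Thiazole Orange fluorescence marks promiscuous DNA binders. The dye (250 nM) is mixed with 50 nM abasic-site dsDNA in pH7.5 Tris buffer containing MgCl2, then compounds are added and emission is read once.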

[6] = target: Endonuclease 4 (Escherichia coli (strain K12)) (UniProt P0A6C1); assay: Counterscreen for APE1 Inhibitors: qHTS Validation Assay for Inhibitors of Endonuclease IV (AID 1708); also: % is scaled to controls: 0 for no effect and ±100 for the full control effect; details: E. coli endonuclease IV, DNA cleavage fluorescence; series mostly up to 57.1 µM
Outline: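 Enzyme (2 nM) + compound, 15 min RT; add 50 nM TAMRA/BHQ-2 THF-site dsDNA; kinetic read ex525/em598, 3 reads/60 s; activity = read 3 − read 1. Buffer Tris pH 7.5, 50 mM NaCl, 2 mM MgCl2, DTT, Tween-20.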

[7] = qHTS for differential inhibitors of proliferation of Plasmodium falciparum line 7G8 (AID 1815); details: Plasmodium falciparum 7G8 proliferation inhibition; series mostly up to 28.7 µM;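 also: parasite growth measured after three days of incubation; plate controls were vehicle wells for no effect and reference inhibitor wells for full effect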
[8] = qHTS for differential inhibitors of proliferation of Plasmodium falciparum line GB4 (AID 1816); details: series mostly up to 28.7 µM;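 also: parasite growth measured after 72 h incubation; 0% = vehicle DMSO and -100% = reference inhibitor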
[9] = qHTS for differential inhibitors of proliferation of Plasmodium falciparum line 3D7 (AID 1876);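 also: parasite growth measured after three days of culture; 0% = vehicle wells and -100% = reference inhibitor wells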; details: P. falciparum 3D7 proliferation inhibition; series mostly up to 28.7 µM
[10] = qHTS for differential inhibitors of proliferation of Plasmodium falciparum line D10 (AID 1877); details: series mostly up to 28.7 µM;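 also: parasites grown with compound for 72 h before DNA staining; plate controls were vehicle wells for no effect and reference inhibitor wells for full effect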
[11] = qHTS for differential inhibitors of proliferation of Plasmodium falciparum line Dd2 (AID 1882); details: series mostly up to 28.7 µM;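 also: plate controls were DMSO vehicle for no effect and 0.29 µM artemisinin for full effect; nearly all actives have a fitted effect of over 65% in size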
Outline: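 SYBR Green DNA fluorescence (ex 485, em 535 nm) after overnight lysis quantifies parasite growth; compound exposure lasted 72 h at 37 C on infected red cells at 2.5% hematocrit, 0.3% parasitemia (final). Artemisinin 0.29 uM and vehicle wells define normalization.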

[12] = qHTS for differential inhibitors of proliferation of Plasmodium falciparum line W2 (AID 1883); details: series mostly up to 28.7 µM;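 also: parasites grown with compound for 72 h before lysis and staining; 0% = vehicle wells and -100% = control inhibitor wells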
[13] = qHTS for differential inhibitors of proliferation of Plasmodium falciparum line HB3 (AID 1886); details: series mostly up to 28.7 µM;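 also: parasites grown with compound for 72 h before SYBR Green readout; plate controls were vehicle for no effect and reference inhibitor for full effect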
[14] = target: Ferritin light chain (Equus caballus) (UniProt P02791); assay: qHTS Validation Assay for Identification of Novel General Anesthetics (AID 2323); details: horse apoferritin, anesthetic-site fluorescent probe displacement; series mostly up to 76.9 µM; also: % is scaled to controls: 0 for no effect and ±100 for the full control effect
Outline: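 Competitive displacement of profluorescent 1-aminoanthracene (1-AMA, 50% saturated solution in PBS) from 10 uM horse-spleen apoferritin. Compounds incubated 10 min at room temperature; fluorescence read at 380 nm excitation/535 nm emission, normalized to free 1-AMA and complex, fitted with four-parameter Hill equation.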

[15] = target: ATP-dependent DNA helicase Q1 (Homo sapiens) (UniProt P46063); assay: qHTS Validation Assay for Inhibitors of RecQ-Like Dna Helicase 1 (RECQ1) (AID 2353); details: recombinant RECQ1 helicase DNA unwinding assay; series mostly up to 25.6 µM;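 also: plate controls were DMSO vehicle for no effect and enzyme-free control for full effect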
Outline: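 RECQ1T1 50 nM; forked duplex (20 bp + 30-nt ss tails) 200 nM, ATP 2 mM final; pH 8.0, 2 mM MgCl2, 2.5 ug/ml poly(dI-dC); 15 min compound preincubation; discontinuous kinetic read over 2 h at RT.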

[16] = Validation screen for small molecules that induce DNA re-replication in MCF 10A normal breast cells (AID 463097); details: MCF 10A cells, DNA re-replication phenotype imaging; series mostly up to 46.1 µM; also: 0% is about no effect; nearly all actives have a fitted effect of over 60% in size
Outline: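 Readout: Hoechst nuclear fluorescence intensity, 405 ex / 500-530 em, by scanning plate imager; re-replication scored as increase in nuclei with elevated DNA content. Cells exposed to compound 48 hr, 37 C, 5% CO2 beforehand.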

[17] = Quantitative high throughput screen for delayed death inhibitors of the malarial parasite plastid, 96 hour incubation (AID 488745); details: Plasmodium falciparum growth; series mostly up to 28.7 µM;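 also: luciferase-expressing P. falciparum in erythrocytes at 2% hematocrit and 0.1% parasitemia; % is scaled to controls: 0 for no effect and ±100 for the full control effect; nearly all actives have a fitted effect of over 70% in size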
Outline: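 Readout is firefly luciferase luminescence from an integrated reporter in P. falciparum; lower signal marks inhibited growth. Cultures at 2% hematocrit and 0.1% parasitemia were treated with compound across two generations (96 h, 37 C, 5% CO2).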

[18] = Quantitative high throughput screen for delayed death inhibitors of the malarial parasite plastid, 48 hour incubation (AID 488752); details: Plasmodium falciparum growth; series mostly up to 28.7 µM; also: % is scaled to controls: 0 for no effect and ±100 for the full control effect; nearly all actives have a fitted effect of over 65% in size
Outline: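 First, compound was pinned into RPMI 1640 medium containing 0.5% Albumax. Next, reporter-parasite-infected erythrocytes were added to 2% hematocrit and 0.1% parasitemia. After 48 h at 37 C under 5% CO2, luciferase detection reagent was added and luminescence read.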

[19] = target: M-phase phosphoprotein 8 (Homo sapiens) (UniProt Q99549); assay: qHTS Validation Assay for Inhibitors for MPP8 Chromodomain Interactions with Methylated Histone Tails (AID 488949); details: AlphaScreen MPP8 binding to H3K9me3 peptide; series mostly up to 114 µM;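 also: AlphaScreen signal from MPP8 chromodomain bound to biotinylated H3K9me3 peptide; top concentration of the series differs between compounds; % is scaled to controls: 0 for no effect and ±100 for the full control effect; nearly all actives have a fitted effect of over 55% in size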
Outline: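 MPP8 (50 nM) was preincubated with biotinylated H3(1-18)K9me3 peptide (50 nM) in PBS pH 7.4, 0.01% Tween-20 for 30 min at room temperature, then with compounds for 30 min; binding was detected by AlphaScreen.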

[20] = target: Transient receptor potential cation channel subfamily V member 1 (Homo sapiens) (UniProt Q8NER1); assay: HTS Assay for Compounds that Act as Enhancers of the Vanilloid Receptor 1 (AID 488979); details: TRPV1-expressing cells, enhancer of channel activity, stimulated with capsaicin at EC20; series mostly up to 41.7 µM; also: 0% is about no effect
Outline: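 TRPV1-expressing cells loaded with Fluo-8 calcium dye; compounds added and calcium influx read kinetically for 3 min (agonist phase), then capsaicin at EC20 added and read 2 min more for enhancement. Fluorescence ex 480/em 520 nm.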

[21] = measured here: cell count channel max response
[22] = measured here: lipid channel max response

Chain of Ferritin light chain (Equus caballus) (P02791 2-175 limits assumed): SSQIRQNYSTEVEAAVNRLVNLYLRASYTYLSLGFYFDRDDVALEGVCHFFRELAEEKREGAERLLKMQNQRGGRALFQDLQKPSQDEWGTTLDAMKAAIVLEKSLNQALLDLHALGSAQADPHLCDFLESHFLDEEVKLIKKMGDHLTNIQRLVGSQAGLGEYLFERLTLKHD
Chain of DNA repair nuclease/redox regulator APEX1 (Homo sapiens) (P27695 whole entry, looked up): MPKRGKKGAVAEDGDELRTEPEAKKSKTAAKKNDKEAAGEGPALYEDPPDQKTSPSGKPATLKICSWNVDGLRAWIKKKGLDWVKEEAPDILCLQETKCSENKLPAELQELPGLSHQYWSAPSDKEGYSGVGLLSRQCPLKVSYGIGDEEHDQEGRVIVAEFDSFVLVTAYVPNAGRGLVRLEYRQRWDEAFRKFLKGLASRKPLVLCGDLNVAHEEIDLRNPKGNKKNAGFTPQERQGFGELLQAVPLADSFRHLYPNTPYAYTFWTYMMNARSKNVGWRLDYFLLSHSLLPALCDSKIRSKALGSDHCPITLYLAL
Chain of Transient receptor potential cation channel subfamily V member 1 (Homo sapiens) (Q8NER1 whole entry, looked up): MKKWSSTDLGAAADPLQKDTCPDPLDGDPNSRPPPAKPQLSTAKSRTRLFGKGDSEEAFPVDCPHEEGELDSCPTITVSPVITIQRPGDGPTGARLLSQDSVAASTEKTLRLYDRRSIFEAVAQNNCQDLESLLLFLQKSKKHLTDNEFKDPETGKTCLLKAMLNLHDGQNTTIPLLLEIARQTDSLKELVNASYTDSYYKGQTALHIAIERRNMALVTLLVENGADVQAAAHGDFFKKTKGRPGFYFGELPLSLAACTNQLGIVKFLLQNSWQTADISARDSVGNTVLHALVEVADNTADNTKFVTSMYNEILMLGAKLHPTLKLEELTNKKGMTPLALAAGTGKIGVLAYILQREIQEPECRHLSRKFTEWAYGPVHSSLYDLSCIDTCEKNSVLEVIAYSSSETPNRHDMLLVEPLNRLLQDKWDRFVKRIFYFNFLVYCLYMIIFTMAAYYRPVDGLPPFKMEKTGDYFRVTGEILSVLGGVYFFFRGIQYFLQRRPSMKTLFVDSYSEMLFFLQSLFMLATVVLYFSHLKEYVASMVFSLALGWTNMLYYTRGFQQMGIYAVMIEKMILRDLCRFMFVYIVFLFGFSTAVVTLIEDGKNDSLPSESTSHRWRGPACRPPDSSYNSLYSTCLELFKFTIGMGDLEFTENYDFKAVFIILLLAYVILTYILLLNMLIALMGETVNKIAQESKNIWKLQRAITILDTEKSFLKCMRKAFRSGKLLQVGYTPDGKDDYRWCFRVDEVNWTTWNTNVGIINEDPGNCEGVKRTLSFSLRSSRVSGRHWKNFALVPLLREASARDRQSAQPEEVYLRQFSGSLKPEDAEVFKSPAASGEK
Chain of M-phase phosphoprotein 8 (Homo sapiens) (Q99549 whole entry, looked up): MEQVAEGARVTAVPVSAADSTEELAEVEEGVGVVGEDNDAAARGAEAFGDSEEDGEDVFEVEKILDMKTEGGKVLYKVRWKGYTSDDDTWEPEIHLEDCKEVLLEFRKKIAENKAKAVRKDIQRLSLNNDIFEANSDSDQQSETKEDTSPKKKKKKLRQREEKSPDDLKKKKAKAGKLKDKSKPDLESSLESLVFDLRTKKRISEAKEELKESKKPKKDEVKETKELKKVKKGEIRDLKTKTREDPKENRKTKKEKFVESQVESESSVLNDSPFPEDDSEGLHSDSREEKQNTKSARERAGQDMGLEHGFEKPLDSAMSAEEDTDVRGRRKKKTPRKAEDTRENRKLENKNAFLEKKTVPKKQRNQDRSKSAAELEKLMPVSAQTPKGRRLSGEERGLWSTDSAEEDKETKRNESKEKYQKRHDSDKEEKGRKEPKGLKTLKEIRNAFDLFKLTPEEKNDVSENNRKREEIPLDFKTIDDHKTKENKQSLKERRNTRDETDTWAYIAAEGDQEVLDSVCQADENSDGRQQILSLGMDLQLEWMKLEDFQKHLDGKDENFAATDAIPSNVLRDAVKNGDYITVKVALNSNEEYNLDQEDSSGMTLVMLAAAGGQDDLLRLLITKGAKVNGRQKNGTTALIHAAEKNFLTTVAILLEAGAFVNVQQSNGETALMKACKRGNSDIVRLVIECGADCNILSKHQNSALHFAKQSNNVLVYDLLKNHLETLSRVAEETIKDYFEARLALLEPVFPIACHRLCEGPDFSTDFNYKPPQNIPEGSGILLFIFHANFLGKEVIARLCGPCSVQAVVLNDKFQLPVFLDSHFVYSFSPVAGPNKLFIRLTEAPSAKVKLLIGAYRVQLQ
Chain of ATP-dependent DNA helicase Q1 (Homo sapiens) (P46063 whole entry, looked up): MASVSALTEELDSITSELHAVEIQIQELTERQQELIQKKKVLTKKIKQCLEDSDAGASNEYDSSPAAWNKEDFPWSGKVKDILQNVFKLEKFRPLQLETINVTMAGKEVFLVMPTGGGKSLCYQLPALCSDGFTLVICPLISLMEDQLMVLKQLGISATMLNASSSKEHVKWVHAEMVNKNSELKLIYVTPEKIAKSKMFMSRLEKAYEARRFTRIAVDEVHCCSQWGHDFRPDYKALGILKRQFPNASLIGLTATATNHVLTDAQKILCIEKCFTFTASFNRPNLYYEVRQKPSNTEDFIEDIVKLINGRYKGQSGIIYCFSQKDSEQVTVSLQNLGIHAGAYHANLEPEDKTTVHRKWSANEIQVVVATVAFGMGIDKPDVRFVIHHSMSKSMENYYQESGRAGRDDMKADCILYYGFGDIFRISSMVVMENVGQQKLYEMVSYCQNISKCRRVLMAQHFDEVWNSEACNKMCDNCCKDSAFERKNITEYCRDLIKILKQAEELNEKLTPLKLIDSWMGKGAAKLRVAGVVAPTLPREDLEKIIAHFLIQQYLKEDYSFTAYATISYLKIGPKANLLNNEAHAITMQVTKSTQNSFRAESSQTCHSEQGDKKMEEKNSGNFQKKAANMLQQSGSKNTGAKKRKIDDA

CC(=O)Nc1cccc(O)c1
10%: max response [1, 21]
inactive: activity change, negative = inhibition ([1]; at 57.5 µM (top of the series)) 14.9% | outcome [2]
23.8%: max response [1, 22]

CN1C(C)(C)CCCC1(C)C
5.5% and 25.7%: max response [1, 22]
4.18% and 13.7%: max response [1, 21]
inactive: outcome [3] | activity change, negative = inhibition ([1]; at 25.7 µM (top of the series)) 0.627% | activity change, negative = inhibition ([1]; at 57.5 µM (top of the series)) 10.8% | outcome [4] | outcome [5] | outcome [6] | outcome [7] | outcome [8] | outcome [9] | outcome [10] | outcome [11] | outcome [12] | outcome [13] | outcome [14] | outcome [15] | outcome [16] | outcome [17] | outcome [18] | outcome [19] | outcome [20]
